# Measured values from PubChem BioAssay.
# The source made the active and inactive calls.
# Legend:
# [1] = anti-His antibody binders, primary screen, artefact control for SMM control protein annotation, biochemical, small-molecule microarray, 635 nm fluorescence (AID 1128); conditions: anti-His Alexa647 antibody binding, higher = more signal;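 further: score merges feature fluorescence with signal-to-noise for each printed compound spot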
# [2] = tested on: Human papillomavirus type 1a E7 protein (residues 1-88); test: HPV1a E7 small-molecule binders, primary screen, biochemical, small-molecule microarray, residues 1-88, 635 nm (AID 1129); conditions: small-molecule microarray binding, fluorescence 635 nm; higher = more signal
# [3] = molecular target: Focal adhesion kinase 1 (Homo sapiens) (UniProt Q05397); test: small-molecule microarray binders of FAK, primary screen, biochemical, 635/667 nm fluorescence, BSA, DTT (AID 1130); conditions: PTK2 binding, 635 nm fluorescence, higher = more signal;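 further: composite of spot emission at 667 nm and signal to noise over triplicate slides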
# Focal adhesion kinase 1 (Homo sapiens), sequence (Q05397 whole entry, looked up): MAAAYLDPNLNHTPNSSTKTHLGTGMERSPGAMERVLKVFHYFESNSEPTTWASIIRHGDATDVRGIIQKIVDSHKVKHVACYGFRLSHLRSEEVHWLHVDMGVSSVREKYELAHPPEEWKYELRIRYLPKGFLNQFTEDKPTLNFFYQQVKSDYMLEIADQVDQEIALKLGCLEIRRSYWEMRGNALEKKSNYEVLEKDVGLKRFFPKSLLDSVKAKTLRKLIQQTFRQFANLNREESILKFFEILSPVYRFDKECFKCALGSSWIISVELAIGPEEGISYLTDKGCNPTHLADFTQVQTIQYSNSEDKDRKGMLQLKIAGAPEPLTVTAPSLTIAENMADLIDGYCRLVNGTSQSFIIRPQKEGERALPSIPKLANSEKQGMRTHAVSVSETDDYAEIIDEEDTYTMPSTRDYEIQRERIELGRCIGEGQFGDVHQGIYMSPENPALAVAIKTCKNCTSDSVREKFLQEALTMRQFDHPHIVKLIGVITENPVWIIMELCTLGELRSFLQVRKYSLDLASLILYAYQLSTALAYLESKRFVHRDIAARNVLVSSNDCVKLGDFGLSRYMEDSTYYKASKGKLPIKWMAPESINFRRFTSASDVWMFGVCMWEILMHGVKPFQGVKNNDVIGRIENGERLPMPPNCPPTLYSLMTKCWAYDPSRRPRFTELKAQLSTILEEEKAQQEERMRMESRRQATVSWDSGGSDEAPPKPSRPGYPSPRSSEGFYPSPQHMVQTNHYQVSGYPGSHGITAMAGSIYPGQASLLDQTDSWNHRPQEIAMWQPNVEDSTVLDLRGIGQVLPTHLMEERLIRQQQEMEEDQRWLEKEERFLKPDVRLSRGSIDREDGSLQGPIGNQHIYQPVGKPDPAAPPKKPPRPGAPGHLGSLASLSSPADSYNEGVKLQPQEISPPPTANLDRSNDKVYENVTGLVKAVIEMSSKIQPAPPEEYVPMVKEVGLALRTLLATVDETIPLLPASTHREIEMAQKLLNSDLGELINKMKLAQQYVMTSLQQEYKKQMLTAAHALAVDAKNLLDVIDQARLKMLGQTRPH
# [4] = tested on: Fibrinogen (Alexa647-labelled); test: fibrinogen binders on compound microarrays, profiling panel, artefact control for SMM control-protein annotation, biochemical, small-molecule microarray, 635/667 nm fluorescence (AID 1131); conditions: fibrinogen-A647 binding fluorescence, higher = more signal;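 further: z-score merges 667 nm fluorescence with per-spot signal-to-noise over triplicate slides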
# [5] = molecular target: Follistatin (Homo sapiens) (UniProt P19883); test: follistatin binders on small-molecule microarrays, primary screen, biochemical, small-molecule microarray, 635/667 nm fluorescence (AID 1132); conditions: FST binding, 635 nm fluorescence, higher = more signal
# Follistatin (Homo sapiens), sequence (P19883 whole entry, looked up): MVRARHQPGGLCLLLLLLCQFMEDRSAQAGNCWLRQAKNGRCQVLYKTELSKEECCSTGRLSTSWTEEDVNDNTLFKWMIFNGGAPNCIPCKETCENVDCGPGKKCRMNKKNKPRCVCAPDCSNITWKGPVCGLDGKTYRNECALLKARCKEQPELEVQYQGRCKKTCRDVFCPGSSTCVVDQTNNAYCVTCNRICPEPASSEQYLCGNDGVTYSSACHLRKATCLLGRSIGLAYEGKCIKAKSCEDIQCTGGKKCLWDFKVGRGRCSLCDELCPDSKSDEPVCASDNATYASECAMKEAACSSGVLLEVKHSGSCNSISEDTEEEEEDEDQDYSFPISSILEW
# [6] = molecular target: Fibroblast growth factor 2 (Homo sapiens) (UniProt P09038); test: FGF2 binders on small-molecule microarrays, primary screen, biochemical, small-molecule microarray, 635/667 nm fluorescence (AID 1133); conditions: small-molecule microarray binding, FGF2, fluorescence 635/667; higher = more signal
# Fibroblast growth factor 2 (Homo sapiens), sequence (P09038 whole entry, looked up): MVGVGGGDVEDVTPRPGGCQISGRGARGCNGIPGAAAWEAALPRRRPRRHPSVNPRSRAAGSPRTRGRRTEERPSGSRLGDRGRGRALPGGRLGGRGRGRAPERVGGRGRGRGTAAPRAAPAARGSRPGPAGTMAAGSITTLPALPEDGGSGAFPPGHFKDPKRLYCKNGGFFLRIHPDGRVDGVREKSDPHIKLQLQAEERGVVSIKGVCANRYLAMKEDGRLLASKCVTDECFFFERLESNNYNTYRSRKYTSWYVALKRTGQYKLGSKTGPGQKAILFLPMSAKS
# [7] = mitochondrial membrane potential change in A549 cells, profiling panel, cell-based, JC-1 fluorescence, basal, 24 h, 100 nL (AID 1138); conditions: higher = more signal;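 further: A549 lung adenocarcinoma cells under basal conditions with no added stimulus; test concentration not given here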
# Lefty1 = Lefty1 binders on small-molecule microarrays, primary screen, biochemical, small-molecule microarray, 635/667 nm fluorescence (AID 1139); conditions: small-molecule microarray binding, fluorescence 635/667; higher = more signal
# [8] = tested on: wheat germ agglutinin (Triticum aestivum), Alexa647-labelled; test: wheat germ agglutinin binders on compound microarrays, profiling panel, artefact control for SMM control-protein annotation, biochemical, small-molecule microarray, 635/667 nm fluorescence (AID 1140); conditions: WGA-A647 binding, 635 nm fluorescence, higher = more signal;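 further: score merges 667 nm feature emission with signal to noise over triplicate slides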
# [9] = molecular target: Luciferin 4-monooxygenase (Photinus pyralis) (UniProt P08659); test: firefly luciferase enzyme inhibitors, primary screen, biochemical, luminescence, purified enzyme, 2006 set (AID 1141); conditions: SteadyGlo luminescence, 30 min, higher = more signal, called active from +8 up or from −8 down;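 further: cell-free assay with purified firefly luciferase at 100 ng per well in PBS; test concentration not given here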
# Luciferin 4-monooxygenase (Photinus pyralis), sequence (P08659 whole entry, looked up): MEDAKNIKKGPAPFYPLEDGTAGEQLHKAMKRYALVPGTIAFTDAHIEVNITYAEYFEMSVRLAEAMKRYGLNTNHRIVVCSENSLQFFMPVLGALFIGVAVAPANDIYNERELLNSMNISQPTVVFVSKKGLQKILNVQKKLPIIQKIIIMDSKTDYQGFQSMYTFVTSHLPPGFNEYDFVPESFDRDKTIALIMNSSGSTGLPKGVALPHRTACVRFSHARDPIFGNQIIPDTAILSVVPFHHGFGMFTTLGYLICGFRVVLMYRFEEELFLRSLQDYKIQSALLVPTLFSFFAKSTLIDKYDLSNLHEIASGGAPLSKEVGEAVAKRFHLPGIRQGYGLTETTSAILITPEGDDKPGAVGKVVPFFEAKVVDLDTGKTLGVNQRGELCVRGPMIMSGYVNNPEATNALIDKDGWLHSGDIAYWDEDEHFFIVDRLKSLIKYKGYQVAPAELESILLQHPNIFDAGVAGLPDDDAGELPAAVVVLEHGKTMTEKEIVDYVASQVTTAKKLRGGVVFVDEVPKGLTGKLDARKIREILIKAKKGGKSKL
Structure (SMILES),composite z-score [1],composite z-score [2],composite z-score [3],composite z-score [4],composite z-score [5],composite z-score [6],z-score [7],composite z-score (Lefty1),composite z-score [8],z-score [9]
C=CCN1Cc2ccccc2C[C@]2(N=C(c3ccc(OCCCO)cc3)O[C@@H]2c2ccccc2)C1=O,1.66,1.12,0.692,0.441,1.36,1.76,1.21,0.706,0.436,-1.87 (inactive)
COCCOC(=O)N1C(=O)[C@@]2(c3cc(C#Cc4ccc(OC)cc4)ccc31)[C@H](c1ccc(O)cc1)N1[C@H](c3ccccc3)[C@H](c3ccccc3)OC(=O)[C@H]1[C@@H]2C(=O)N1CCN(c2ncccn2)CC1,1.23,1.18,0.351,0.624,1.36,0.712,-0.863,0.604,0.584,0.384 (inactive)
NC(=O)NCC#Cc1ccc2c(c1)[C@]1(C(=O)N2)[C@H](c2ccccc2OCCO)N2[C@H](c3ccccc3)[C@H](c3ccccc3)OC(=O)[C@H]2[C@@H]1C(=O)N1CCCCCCC1,0.443,1.25,2.2,0.505,1.37,0.927,-0.724,0.912,1.46,-0.87 (inactive)
CCCCC(=O)N(Cc1ccccc1F)[C@@H]1CC(C(=O)NCCO)=C[C@H](Oc2c(I)cc(CO)cc2OC)[C@H]1O,1.28,1.25,1.38,0.96,1.51,2.04,-1.47,1.58,0.736,1.57 (inactive)
COCCOC(=O)N1C(=O)[C@@]2(c3cc(C#CC4(O)CCCCCC4)ccc31)[C@H](c1ccc(O)cc1)N1[C@H](c3ccccc3)[C@H](c3ccccc3)OC(=O)[C@H]1[C@@H]2C(=O)N1CCc2cc(OC)c(OC)cc2C1,-0.083,-0.183,0.462,-1.69,-0.792,-0.505,-0.506,-0.625,0.663,0.503 (inactive)
COC(=O)[C@@]1(Cc2ccc(OC)cc2)[C@H]2c3cc(C(=O)N(C)C)n(Cc4ccc(OC)c(OC)c4)c3C[C@H]2CN1C(=O)c1ccccc1,1.26,1.25,0.96,0.844,0.745,-0.3,0.327,-0.257,0.951,1.72 (inactive)
C[n+]1ccc2ccc(O)cc2c1,1.81,-0.495,0.132,-0.399,1.37,1.68,-0.924,1.54,-0.37,0.591 (inactive)
CCOC(=O)C1=CC[C@@H](c2ccccc2)N(S(=O)(=O)c2ccc(C)cc2)[C@H]1c1ccc(C#N)cc1,1,1.19,0.456,0.931,-0.0375,-0.732,2.11,-0.507,1.23,1.23 (inactive)
C=CCC(OC(C)=O)[C@@H]1[C@@H](N(Cc2ccc(-c3ccccc3)cc2)C(=O)c2ccc(C)cc2)c2cc(OCCCO)ccc2N1C(=O)c1ccc2ccccc2n1 (stereo not given in full),-0.512,-0.0119,-0.0203,-0.459,0.0869,-0.006,3.18,-0.135,-0.0101,-1.9 (inactive)
COc1ccc([Si](C)(C)[C@@H]2[C@@H](CC(=O)N3Cc4ccccc4C[C@H]3CO)O[C@]3(C(=O)N(Cc4cccc(N5C(=O)COc6ccccc65)c4)c4ccccc43)[C@H]2C)cc1,1.16,1,0.261,0.269,1.26,1.76,-0.0295,1.25,0.0948,-0.438 (inactive)
C=CCN1C(=O)[C@]2(Cc3ccccc31)N=C(c1ccc(OCCCO)cc1)O[C@@H]2c1ccccc1,0.599,1.22,0.436,0.585,1.36,1.65,0.188,0.366,0.322,-1.39 (inactive)
COC(=O)[C@@]1(Cc2ccccc2)[C@H]2c3cc(C(=O)N(C)C)n(Cc4ccccc4)c3C[C@H]2CN1C(=O)c1ccccc1,1.21,1.13,0.614,0.839,0.241,-0.605,0.458,-0.0169,1.04,1.66 (inactive)
COCCOC(=O)N1C(=O)[C@@]2(c3cc(C#CCC(C(=O)OC)C(=O)OC)ccc31)[C@H](c1ccc(OCCO)cc1)N1[C@H](c3ccccc3)[C@H](c3ccccc3)OC(=O)[C@H]1[C@@H]2C(=O)NC[C@H](O)c1ccccc1,1.18,1.22,0.418,0.952,1.29,1.7,-0.95,1.15,0.422,-0.056 (inactive)
COCCCNC(=O)[C@]1(Cc2ccccc2N=[N+]=[N-])N=C(c2ccc(OCCCO)cc2)O[C@@H]1c1ccccc1CN=[N+]=[N-],2.33,1.22,0.631,0.947,1.35,0.449,-0.418,0.231,1.12,-2.5 (inactive)
O=C(NCC(O)CO)[C@@]1(Cc2ccccc2)N=C(c2ccc(OCCCO)cc2)O[C@H]1c1ccccc1 (stereo not given in full),3.21,1.2,0.0855,0.956,1.29,0.331,1.44,-0.836,0.922,-1.6 (inactive)
CO[C@H]1O[C@H](CO)[C@@H](OC(=O)Nc2ccc3c(c2)OCO3)[C@H](OC(=O)Nc2ccc3c(c2)OCO3)[C@H]1OC(=O)Nc1ccc2c(c1)OCO2,2.47,1.22,0.0847,0.86,1.23,0.506,-0.641,0.683,1.02,-5.43 (inactive)
COCCCNC(=O)[C@@]1(Cc2ccccc2I)c2ccccc2C(=O)N(Cc2ccccc2)[C@H]1c1ccc(CO)cc1,0.536,-0.726,-0.548,-1.03,-1.6,-1.21,1.28,-1.94,-1.27,-0.751 (inactive)

Structure (SMILES),composite z-score [1],composite z-score [2],composite z-score [3],composite z-score [4],composite z-score [5],composite z-score [6],z-score [7],composite z-score (Lefty1),composite z-score [8],z-score [9]
COc1cc(NN2C(C(O)c3ccccc3)C=CC3C(=O)N(c4ccccc4)C(=O)C32)cc(OC)c1OC (stereo not given),1.67,1.28,0.707,0.967,0.952,0.444,1.42,0.879,1.39,-2.13 (inactive)
O=C1C2C=CC(C(O)c3ccccn3)N(Nc3ccccc3F)C2C(=O)N1c1ccccc1 (stereo not given),-0.0724,0.525,1.27,0.696,0.101,-0.0308,1.03,-0.377,0.253,-0.323 (inactive)
O=C1OCCC/C=C\[C@H]2OC34C=CCN(CCN5CCOCC5)C(=O)[C@H]3N(CCO)C(=O)[C@@H]4C12 (stereo not given in full),2.47,-1.64,-0.3,-0.786,-0.981,-0.322,-1.08,-1.57,-0.365,0.634 (inactive)
[N-]=[N+]=NCc1ccccc1C[C@]1(C(=O)NCC(O)CO)COC(c2ccc(OCCCO)cc2)=N1 (stereo not given in full),1.41,1.2,1.98,0.0694,0.831,-0.0586,1.18,-0.683,0.964,-0.0644 (inactive)
CC1CC/C=C\[C@H]2OC34C=CCN(Cn5nnc6ccccc65)C(=O)[C@H]3N(CCCO)C(=O)[C@@H]4C2C(=O)O1 (stereo not given in full),0.239,-0.326,-0.47,-1.15,-0.693,-1.03,-0.198,-0.146,-1.09,0.885 (inactive)
COCCCNC(=O)[C@@]1(Sc2ccc(C)cc2)CC(=O)N(Cc2ccccc2)[C@@H]1c1ccc(CO)cc1,0.068,-0.277,-0.166,-1.56,-0.489,-0.236,-0.0602,-1.03,-0.4,0.542 (inactive)
Cc1ccc([C@H]2C(C(=O)O)=C[C@@H](C(C)C)N2S(=O)(=O)c2ccc(C)cc2)cc1,1.96,1.29,1.3,0.956,0.126,-0.376,-0.209,-0.297,0.133,1.85 (inactive)
C=CCC(OC(C)=O)[C@@H]1[C@@H](N(Cc2cc3ccccc3o2)C(=O)c2ccc(-c3ccccc3)cc2)c2cc(OCCCO)ccc2N1C(=O)Cc1ccc2ccccc2c1 (stereo not given in full),0.708,-0.321,-0.0252,0.186,0.386,-0.0741,1.33,-0.0934,0.34,-0.729 (inactive)
CCCCN1CC=CC23O[C@@H]4C=CCCOC(=O)C4[C@H]2C(=O)N(CCCO)[C@@H]3C1=O (stereo not given in full),-1.31,-1.79,-0.274,-1.42,0.274,-0.469,-1.13,-0.439,-1.45,-0.11 (inactive)
Cc1ccc(N2C(=O)c3ccccc3[C@@H](C(=O)NC(C)C)[C@@H]2c2ccc(CO)cc2)nc1,0.621,0.708,-0.291,-0.756,0.931,1.55,-1.05,-0.362,0.692,1.25 (inactive)
C=CCCN(CC#C[C@H]1Oc2ccccc2S(=O)(=O)N2CCC[C@@H]12)S(=O)(=O)c1ccc(C)cc1,0.881,0.136,0.172,-0.348,0.546,1.22,0.957,0.317,-0.0231,-0.291 (inactive)
CC(C)(C)OC(=O)CC[C@@]1(C(=O)NCC(O)CO)N=C(c2ccc(OCCCO)cc2)O[C@@H]1c1ccccc1 (stereo not given in full),0.0885,0.913,0.415,0.681,0.392,-0.691,0.477,-0.0491,0.467,-0.962 (inactive)
CN1C(=O)C2C=CC(C(O)c3ccc(Br)cc3)N(Nc3ccccc3)C2C1=O (stereo not given),-0.233,-0.426,0.1,-0.23,-1.12,-1.22,-0.101,-1.33,0.387,-1.11 (inactive)
CC(C)C(=C=CC[C@H](O)c1ccccc1OCCO)CCO,0.526,0.0618,0.101,0.217,0.0251,0.465,0.205,0.653,0.417,0.27 (inactive)
CN1C(=O)C2C=CC(C(O)C(c3ccccc3)c3ccccc3)N(Nc3ccccc3)C2C1=O (stereo not given),0.889,1.19,0.668,1.03,1.36,0.0635,0.0496,0.643,0.889,-0.0128 (inactive)
C=CCOC(=O)[C@H]1[C@@H]2C(=O)O[C@@H](c3ccccc3)[C@@H](c3ccccc3)N2[C@@H](c2ccc(OCCOC(=O)[C@@H]3C[C@@H]4C(=O)NCC(=O)N4[C@@H]3c3ccc(O)cc3)cc2)[C@]12C(=O)Nc1ccc(I)cc12,1.59,1.22,2.17,0.597,1.41,1.65,-1.17,1.24,0.763,-0.978 (inactive)
